From PubChem BioAssay
This is a sample that favours compounds with a hit; in the whole collection about 19% have one here.
TDP1 cell CPT: DT40-hTDP1 cell growth loss with CPT; AID 686979; actives 12% (n = 420,000); Potency, µM (top dose mostly 46.2 µM), actives largely listed as inhibitors; chicken DT40 Tdp1-/-;hTDP1 cells + 20 nM CPT, ATP luminescence, 48 h; also: nearly all actives have a fitted effect of over 55% in size
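Cell growth measured by CellTiter-Glo luminescence after a minimum 48 h, 37 C compound exposure with 20 nM CPT in Tdp1-knockout DT40 cells stably expressing hTDP1, seeded 400/well; qHTS titration format.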
ELG1 DNA repair: blocks ELG1-dependent DNA repair in HEK293T cells; HEK293T ELG1-luciferase reporter, luminescence, 16 h; DNA damage induced by 5-fluorouridine; Potency, µM (top dose mostly 46.1 µM), most hits filed as inhibitors; actives 2.3% (n = 330,000); also: nearly all actives have a fitted effect of over 55% in size
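Overnight (16 hr) co-exposure of 2,000 cells/well to 5-fluorouridine and compound at 37 °C preceded detection. Luciferase was quantified via ONE-Glo luminescence; loss of signal denotes inhibition.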
HT1080 IDH1KD tx: toxicity to HT-1080 IDH1 knockdown cells (counter line); actives 2% (n = 360,000); Potency, µM (doses to about 46.1 µM), most hits filed as cytotoxic; HT-1080 IDH1 knockdown viability, ATP luminescence, 48 h
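Assay cells: HT-1080 with IDH1 knockdown, 750 per well, RPMI/5% FBS. Exposure: 48 h at 37 °C following 2 h pre-incubation. Read: CellTiter-Glo luminescence; fitted concentration-response, curve class assigned.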
IL1B secr inh: blocks inflammasome-driven IL-1 beta release; THP-1 LPS/ATP IL-1B secretion, AlphaLISA, 16 h; active compounds read low; activity change, % at 57.5 µM; actives 4.7% (n = 360,000); in the data active = activity change below about -50%; inconclusive = mostly about -30% to -49%
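THP-1 cells pretreated 1 hr with compounds (up to 57.5 uM final), then stimulated with LPS (250 ng/mL final) plus ATP (1.25 mM final); secreted IL-1B measured by AlphaLISA after 16 hr, decreased signal indicating inhibition.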
DT40 TDP1 no CPT: qHTS for Inhibitors of human tyrosyl-DNA phosphodiesterase 1 (TDP1): qHTS in cells in absence of CPT; DT40 Tdp1-/- hTDP1 cells, no CPT, ATP luminescence, 48 h; Potency, µM (series often up to 46.2 µM), usual class: inhibitors; actives 15% (n = 420,000); AID 686978, 2013; also: nearly all actives have a fitted effect of over 55% in size
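Chicken DT40 Tdp1-/- cells stably complemented with human TDP1 were seeded at 400 cells/well with DMSO in place of 20 nM camptothecin. After compound pinning, cells grew at least 48 hr at 37 °C; viability read by CellTiter-Glo luminescence.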
HT1080NT lethal: kills 2HG-producing HT-1080-NT fibrosarcoma cells; Potency, µM (series often up to 46.1 µM), most hits filed as cytotoxic; HT-1080-NT fibrosarcoma viability, CellTiter-Glo ATP luminescence, 48 h; actives 1.6% (n = 360,000);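 also: NT is the 2HG producing partner of a matched IDH1 knockdown line; nearly all actives have a fitted effect of over 55% in size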
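Fibrosarcoma NT cells, 750 per well in 5% FBS RPMI, were exposed to compound for 48 hours. Viability: CellTiter-Glo luminescence.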
Numbers stand for hits; n = inactive; u = inconclusive; x = not tested or not shown; [ ] = another dose, or the depositor's remark. Unless noted, calls follow the shape of the dose curve; as a rule, active = well fitted curve in the direction sought with a large enough effect; inconclusive = small, poorly fitted or top-dose-only effect, or another doubt; inactive = no such curve, though single readings can be large; an effect the other way counts as inactive or inconclusive.

SMILES | TDP1 cell CPT | ELG1 DNA repair | HT1080 IDH1KD tx | IL1B secr inh | DT40 TDP1 no CPT | HT1080NT lethal
O=C(NCC(=O)N1CCN(C(c2ccccc2)c2ccccc2)CC1)c1ccc(Br)o1 | u | u | n | -73 | u | n
CC(O)(c1ccc(F)c(F)c1)c1nc(-c2ccc3ccccc3c2)cs1 (stereo not drawn) | 18µM | x | u | n | u | u
CN1c2ccccc2C(C)(C)C12CC(c1ccc(S(=O)(=O)N3CCCCC3)cc1)=NO2 (stereo not drawn) | u | n | n | n | 21µM | n
C[C@]12C=CC(=O)C=C1CC[C@@H]1[C@@H]2[C@@H](O)C[C@@]2(C)[C@H]1CC[C@]2(O)C(=O)COC(=O)CCC(=O)NCCc1ccc(O)cc1 | n | n | u | -56 | n | u
CCOc1ccc(CCNC(=O)c2cc(Nc3ccc(C)cc3C)nc3ccccc23)cc1OCC | 8.2µM | x | x | x | 8.2µM | x
CC(C)C[C@H]1CN(CCCC[C@H]2CNC(=O)C(=O)N2CCc2ccccc2)C(=O)C(=O)N1CCC1CCCCC1 | n | x | n | n | n | n
CN1C(=O)/C(=C/c2cc(C(C)(C)C)c(O)c(C(C)(C)C)c2)NC1=S | n | n | n | n | n | n
Cc1cc2cc(CCNC(=O)c3ccc(S(=O)(=O)N4CCOCC4)cc3)c(=O)[nH]c2cc1C | 16µM | u | n | u | 18µM | n
CCOC(=O)N1CCC(=C2c3ccc(Cl)cc3CCc3cccnc32)CC1 | 21µM | n | u | n | 13µM | u
Cc1cccc(N2CC(C(=O)Nc3nnc(SCc4cccnc4)s3)CC2=O)c1 (stereo not drawn) | n | n | n | n | n | n
CCN1C(=O)[C@H]2[C@@H](c3ccc(-c4cc(C(C)=O)cs4)cc3)N3CCCC[C@@]3(C(=O)OC)[C@H]2C1=O | u | u | n | n | 18µM | n
Cc1ccc(C)n1-n1c(C)nc2scc(-c3cccs3)c2c1=O | u | n | n | n | 18µM | n
COc1cccc(C(=O)NCC2CCN(c3ccc(S(=O)(=O)N4CCOCC4)cc3)CC2)c1 | u | u | n | n | u | n
O=C(Nc1cc(=O)c2ccccc2o1)N1CCOCC1 | n | 5.8µM | n | n | n | n
OCC1OC2C(NC(=S)N2c2ccccc2)C(O)C1O (stereo not drawn) | n | x | n | n | n | n
O/N=C(/CBr)c1ccc2ccccc2c1 | n | x | x | x | n | x
CCc1ccc(NC(=O)CSC2=Nc3ccccc3C3=NC(CC(=O)NC4CCCCC4)C(=O)N23)cc1 (stereo not drawn) | 12µM | x | x | x | 9.2µM | x
Cc1nc2cnc(N3CCOCC3)nc2n(C[C@H]2CCCO2)c1=O | n | x | x | x | n | x
CN(C)Cc1ccccc1-c1cncnc1Nc1ccccc1 | u | x | x | x | n | x
C=CCn1c(C)cc(C(=O)Cn2c(C(C)O)nc3ccccc32)c1C (stereo not drawn) | 21µM | u | n | n | 9.2µM | n
CCc1ccc(OCCCn2c(CCNC(=O)C3CCCCC3)nc3ccccc32)cc1 | u | x | x | x | n | x
COc1ccc(NC(=O)N(C)C[C@H]2Oc3ccc(NC(=O)Nc4ccc5c(c4)OCO5)cc3C(=O)N([C@H](C)CO)C[C@@H]2C)cc1 | n | x | n | n | n | n
COCCOC(=O)C(C#N)c1nc2ccccc2nc1N1CCN(Cc2ccccc2)CC1 (stereo not drawn) | 23.1µM | u | n | n | 16.4µM | n
CN(C)S(=O)(=O)N1CCC(N2CCN(Cc3ccc(F)cc3)C(=O)C2=O)CC1 | n | x | x | x | n | x
CC1CN(C(=S)NC(=O)C2CCCCC2)CC(C)O1 (stereo not drawn) | n | n | n | n | n | n
SMILES | TDP1 cell CPT | ELG1 DNA repair | HT1080 IDH1KD tx | IL1B secr inh | DT40 TDP1 no CPT | HT1080NT lethal
CC(C)C(=O)N1CCC1(C)C(=O)Nc1ccc(-n2cncn2)cc1 (stereo not drawn) | n | x | n | n | n | n
CCC(C)NCCOc1ccc(C(C)(C)c2ccccc2)cc1 (stereo not drawn) | u | n | u | -66 | 16µM | 18µM
Cc1ccc(S(=O)(=O)N2CCC(C(=O)OCC(=O)N3CC(C)CC(C)C3)CC2)cc1C (stereo not drawn) | n | n | n | n | n | n
Cc1ccc(C(=O)c2cn(Cc3ccccc3)c3cc4c(cc3c2=O)OCCO4)cc1 | 20.6µM | x | x | x | u | x
CC(=O)Oc1ccc2c(c1)OC(c1ccccc1)CC21CC(C)(C)NC(=S)N1 (stereo not drawn) | 16µM | n | n | n | 12µM | n
CCOc1ccc(C(=O)Nc2ccc(N3CCN(C(=O)c4ccco4)CC3)cc2)cc1Br | n | x | n | n | u | n
c1ccc(-c2ccc3ncccc3n2)cc1 | n | x | n | n | u | n
O=C(c1nn2c(C(F)(F)F)cc(-c3ccccc3)nc2c1Cl)N1CCN2CCCC2C1 (stereo not drawn) | 21µM | n | n | -64 | u | n
Cc1ccc(NC2=C(c3ccc(C(F)(F)F)cc3)C(=O)c3ccccc32)cc1C | 20.6µM | x | x | x | u | x
O=C(CCC(=O)N1CCOc2ccc(Cl)cc21)NCCCN1CCC(Cc2ccccc2)CC1 | u | n | n | n | 18µM | n
COc1cccc(-c2cnc(C(O)c3ccc(Cl)c(F)c3)[nH]2)c1 (stereo not drawn) | 15µM | x | n | n | u | n
COc1ccc(CN(Cc2ccco2)C(=O)COc2ccccc2Cl)cc1 | u | x | x | x | 23µM | x
COc1cccc(CNC(=S)Nc2cc(C)ccc2C)c1 | 18µM | n | n | n | 26µM | n
OC(c1ccc(-c2ccccc2)cc1)c1ncc(-c2ccccc2)[nH]1 (stereo not drawn) | u | x | u | n | u | n
Cc1cccc(NC(=O)c2sc3nc(N4CCOCC4)c4c(c3c2N)CC(C)(C)OC4)c1 | u | x | x | x | 7.3µM | x
CCc1cccc(OCC2Cn3c(nc4c3c(=O)n(C)c(=O)n4C)O2)c1 (stereo not drawn) | u | u | u | n | u | n
COc1ccc(C2C(C(C)=O)=C(O)C(=O)N2CCc2ccccc2)c(OC)c1 (stereo not drawn) | n | u | n | n | n | n
CCOc1ccccc1C(=O)Nc1ccc(S(=O)(=O)Nc2onc(C)c2C)cc1 | n | x | x | x | n | x
CC(C)[C@H](NS(=O)(=O)c1ccccc1F)C(=O)OCC(=O)Nc1cccc(S(N)(=O)=O)c1 | n | n | n | n | n | n
Cc1c(Br)ccc(NC(=O)Cn2nc(-c3cccs3)ccc2=O)c1C | n | u | n | n | n | n
O=C(Cc1ccc(Cl)cc1)Nc1ccc(S(=O)(=O)Nc2cnc3ccccc3n2)cc1 | n | n | n | n | n | n
Cc1ccccc1S(=O)(=O)NC(=O)C1(C)CCN1C(=O)C1(c2ccccc2)CC1 (stereo not drawn) | n | x | n | n | n | n
CC(C)C1C(=O)N(Cc2cn(Cc3ccco3)nn2)CCS(=O)(=O)N1Cc1ccc(-c2ccc(Cl)cc2)cc1 (stereo not drawn) | 9.2µM | x | u | n | 6.51µM | u
CCN(CC)S(=O)(=O)c1ccc(NC(=O)c2cc(-c3cccs3)nc3ccccc23)cc1 | u | u | u | n | u | u
CCc1ccc(CNC(=O)c2cc3c(=O)n(Cc4cccs4)ccc3nc2C)cc1 | 18µM | x | x | x | 23µM | x
CCOc1cc(CNc2ccc3c(c2)CCC3)ccc1O | u | u | n | n | 23µM | n
